# The list is not random: actives were taken first. Their share in the collection is about 10%.
# Lamin A splicing = qHTS Assay for Modulators of Lamin A Splicing. AID 1487, 2009. HeLa LMNA splicing GFP/RFP minigene ratio, 48 h. Potency, µM (titrated, usually from 46.1 µM), for inactives: at the top dose ratio change, negative = inhibition, usual class: inhibitors. 200,000 tested, 0.01% active; active = well fitted inhibition curve with a large enough effect in the signal ratio, with a control signal flat, not every such curve was filed as active; inconclusive = small, poorly fitted or top-dose-only effect, or effect the other way, or a change in a side signal; the % refers to the signal ratio; also: potency is read from the fitted curve at half-maximal effect
#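 S3 HeLa stable clones carrying a lamin A-EGFP splicing minigene plus DsRed2 were seeded at 600 cells/well in Opti-MEM with 2% FBS, pin-dosed and incubated 48 h at 37°C. Acumen cytometry (488 nm) gave the GFP/RFP total-intensity ratio.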
# ALDH1A1 block = qHTS Assay for Inhibitors of Aldehyde Dehydrogenase 1 (ALDH1A1); Purified ALDH1A1, NADH fluorescence, propionaldehyde substrate; Potency, µM (doses to about 75.3 µM), without a hit: at the highest dose activity, negative = inhibition, most hits filed as inhibitors; AID 1030, 2008; Aldehyde dehydrogenase 1A1 (Homo sapiens), P00352; 220,000 tested, 7.3% active;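 also: potency is read from the fitted curve at half-maximal effect; plate controls were no enzyme wells and a reference inhibitor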
# ALOX12 inhib = qHTS Assay for Inhibitors of 12-hLO (12-human lipoxygenase) | Polyunsaturated fatty acid lipoxygenase ALOX12 (Homo sapiens), P18054 | purified 12-hLO, xylenol orange hydroperoxide absorbance | Potency, µM (titrated, usually from 57.1 µM), for the others: top-dose activity change, negative = inhibition, hits mostly inhibitors | 150,000 tested, 0.12% active | AID 1452, 2008; active = well fitted inhibition curve with a large enough effect; inconclusive = small, poorly fitted or top-dose-only effect; also: potency is read from the fitted curve at half-maximal effect; nearly all actives have a fitted effect of over 55% in size
#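 Purified human 12hLO (150 nM final) was preincubated with compounds for 15 min at room temperature in 25 mM Hepes pH 7.0, 0.01% Triton X-100, then reacted with 40 uM arachidonic acid for 30 min. Hydroperoxide was detected with ferrous iron/xylenol orange.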
# HPGD inh = qHTS Assay for Inhibitors of HPGD (15-Hydroxyprostaglandin Dehydrogenase). 15-hydroxyprostaglandin dehydrogenase [NAD(+)] (Homo sapiens), P15428. purified HPGD, NADH fluorescence kinetic, PGE2 substrate. Potency, µM, without a hit: at the top dose activity change, negative = inhibition, most hits filed as inhibitors. 150,000 tested, 4.3% active; also: potency is read from the fitted curve at half-maximal effect
# Target sequence (P15428 whole entry, looked up): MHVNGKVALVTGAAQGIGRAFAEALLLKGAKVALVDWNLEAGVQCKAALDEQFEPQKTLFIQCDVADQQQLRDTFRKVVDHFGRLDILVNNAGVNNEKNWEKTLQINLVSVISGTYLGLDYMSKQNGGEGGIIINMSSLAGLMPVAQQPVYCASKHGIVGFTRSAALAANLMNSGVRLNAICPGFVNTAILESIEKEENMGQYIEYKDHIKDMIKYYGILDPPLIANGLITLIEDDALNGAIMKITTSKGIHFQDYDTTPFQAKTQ
#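 20 nM HPGD preincubated 15 min at room temperature with compound in 50 mM Tris-HCl pH 8, 0.01% Tween 20. Started with 1 mM NAD+ and 30 uM prostaglandin E2; NADH fluorescence (360/450 nm) read 5 times over 30-s intervals, last minus first.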
# PNC inhibitor = High Content Assay for Compounds that inhibit the Assembly of the Perinucleolar Compartment. 140,000 tested, 3.1% active. PC3M PTB-GFP, PNC prevalence imaging, 16 h; stronger effect = lower value. activity change (PNC), negative = inhibition, % at 10 µM;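 active = readout at or below -70, meaning at least 70% loss of cells showing the perinucleolar compartment, a nuclear body marking cancer cells; inconclusive = readout between -30 and a set limit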;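 also: plate controls were DMSO wells for no effect and camptothecin positive control wells for full effect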
#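 PC3M cells stably expressing PTB-GFP, 750–1000 cells/well, treated 16 h at 37 °C with compound (23 nl of library stock), in duplicate. After paraformaldehyde fixation and Hoechst stain, imaged at 20x; PNC prevalence scored by image analysis.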
# Numbers without * were called inactive; ? = inconclusive; . = no result shown; [ ] = another dose, or the depositor's remark. Unless noted, calls follow the shape of the dose curve; as a rule, active = well fitted inhibition curve with a large enough effect (not every such curve was filed as active); inconclusive = small, poorly fitted or top-dose-only effect, or another doubt; inactive = no such curve, though single readings can be large or run the other way. Unless noted, % is scaled to controls: 0 for no effect and ±100 for the full control effect.
SMILES,Lamin A splicing,ALDH1A1 block,ALOX12 inhib,HPGD inh,PNC inhibitor
COCCn1c(SCc2nnc(-c3ccccc3)o2)nc2sc3c(c2c1=O)CCC3,?,-8%,-8%,7.1µM*,51
Cc1ccc(C(=O)N/N=C\c2cccn2C)cn1,2%,-4%,-13%,14µM*,-26
CCOC(=O)N1CCN(S(=O)(=O)N2CCCC(C(=O)NCc3cccc(OC)c3)C2)CC1 (centres undefined),-10%[46 µM],.,.,.,.
Cc1sc2nc(C3CC3)nc(SCC(=O)NCc3ccco3)c2c1C,?,?,-12%,-17%,-17
O=C(O)CNC(=O)c1ccc(CO)o1,.,?,-2%,-12%,.
CCCCn1c(N)c(N(CC(C)C)C(=O)CN(C)Cc2cccc(OC)c2)c(=O)[nH]c1=O,3%,-4%,-1%,-15%,?
O=C(Nc1sc2c(c1C(=O)c1ccc(Cl)cc1)CCCC2)c1cccnc1,?,20µM*,3%,-18%,26
CN(C)c1ccc(-n2cccc2/C=C/[N+](=O)[O-])cc1,-16%[46 µM],?,.,.,.
CCOC(=O)c1c(N)sc(C(=O)N2CCCCC2)c1C,-12%,?,-1%,8.9µM*,31
N#C/C(=C\c1ccc(-c2ccccc2)o1)C(=O)Nn1cnnc1,3%,-2%,-12%,16µM*,52
CCC(=O)Nn1cnc2c(c1=O)C1(CCCCC1)Cc1ccccc1-2,-5%,?,-4%,-1%,-106*
CC(C)(C)N1CC(COc2ccccc2)OC1=O (centres undefined),-8%,10%,-1%,-6%,?
NC(C(=O)O)C(CC(=O)O)c1ccc(Cl)cc1 (centres undefined),.,0%,.,.,.
CCOc1cc(/C=C2/SC(=S)N(C)C2=O)ccc1Oc1ccc([N+](=O)[O-])cc1[N+](=O)[O-],-6%[46 µM],0.4µM*,.,.,.
O=C(/C=C/c1ccccc1)c1ccc(O[C@H]2OC(CO)C(O)C(O)C2O)cc1O (some centres undefined),.,-5%,-11%,-7%,.
c1ccc(-c2nc3ccccc3o2)nc1,3%,?,-1%,?,-16
O=C(CC(Nc1ccc(F)cc1)C(=O)OCC(=O)c1cccs1)c1ccccc1 (centres undefined),-14%,11µM*,-8%,-15%,7
COc1cc(NC(=O)c2cccc(COCC(F)(F)C(F)F)c2)cc(OC)c1OC,?,12%,0%,-4%,-100*
Cc1cc(C)c(S(C)(=O)=O)c(Oc2cccc(Cl)c2)n1,-8%,13%,4%,-8%,29
Cc1ccccc1NC(=O)Cn1cccc1,?,8%,2%,32µM*,?
COc1cc(/C=N/NC(=O)C(=O)N2CCCC2)ccc1O,-8%,3%,-2%,-20%,?
CN(C)c1ccc(NC(=O)CSc2nc(N)c(C(=O)Nc3ccc(N(C)C)cc3)s2)cc1,5%,25µM*,0%,-9%,-2
Cc1ccc(Cl)cc1N1CCN(C(=O)Cn2ccc3ccccc3c2=O)CC1,?,20µM*,-16%,.,23
N[C@@H](CCCC(=O)O)C(=O)O,?,-5%,.,-16%,.
COc1ccc(/C=C2/SC(=O)N(CCNC(=O)C3CCCN3C(=O)c3cccs3)C2=O)cc1 (centres undefined),?,-13%,1%,?,-100*
SMILES,Lamin A splicing,ALDH1A1 block,ALOX12 inhib,HPGD inh,PNC inhibitor
CCc1ccccc1N1CSC2=C(C#N)C(c3ccccc3F)CC(=O)N2C1 (centres undefined),7%,2.8µM*,?,5.6µM*,?
OCCCNC(=S)Nc1ccc(Nc2ccccc2)cc1,?,-1%,.,.,.
CCN(CC)S(=O)(=O)c1ccc2c(c1)nc(SC(C)C(N)=O)n2-c1ccc(OC)cc1 (centres undefined),19%,16µM*,-5%,-26%,?
Cc1ccccc1Nc1oc(-c2ccccc2)nc1-c1ccccc1F,.,2%,1%,-18%,.
COc1ccc(S(=O)(=O)N2CCCCCC2)cc1C(=O)OCc1c(C)noc1C,-3%,14µM*,-7%,1%,28
COc1cccc(CNn2cnnc2)c1O,.,13µM*,.,.,.
Cc1nn(C)c2ncc(C(=O)c3cc(F)ccc3O)cc12,-1%,7%,0%,-19%,-8
Nc1cc(-c2ccccc2)nn1S(=O)(=O)c1ccc(Br)cc1,18%,16µM*,?,-20%,21
CCOC(=O)c1ccc(N=c2sc(C(=O)OC)cc(=O)n2Cc2ccco2)cc1,?,1.4µM*,-7%,-17%,?
c1cncc(-c2nc(-c3ccco3)cs2)c1,?,1.3µM*,-3%,?,9
COC(=O)C1=C(C)NC(=S)NC1/C=C/c1ccccc1 (centres undefined),.,1.1µM*,.,.,.
Cc1ccc(NC(=O)CSc2ncn[nH]2)cc1C,-20%[46 µM],.,.,.,.
COc1ccc(CCNC(=O)CSc2ccccc2)cc1OC,?,-4%,0%,-12%,10
COC(=O)c1sc(NC(=O)CSc2nnnn2-c2cccc(OC)c2)nc1C,-2%,-2%,-1%,-15%,31
Cc1ccccc1-n1nnnc1SC1CCOC1=O (centres undefined),?,11µM*,1%,-12%,-19
COc1ccccc1CN1CCN(Cc2nc(-c3cccs3)no2)CC1,4%[46 µM],1%,.,.,.
O=C(CN1C(=O)/C(=C\c2ccccc2Cl)Oc2ccccc21)NCc1cccnc1,.,4µM*,.,.,.
O=C(O)/C=C/C(=O)NNC(=O)c1ccccc1Br,2%[0.0737 µM],11µM*,-5%,?,34
NS(=O)(=O)c1ccc(NC(=S)Nc2ccn(Cc3cccc4ccccc34)n2)cc1,.,13µM*,.,.,.
CC1(C)C(=O)N(CC(=O)Nc2ccc(OC(F)(F)F)cc2)c2ccccc21,-3%[46 µM],.,.,.,.
CC1S/C(=N/N=C/c2cccs2)NC1=O (centres undefined),-10%,-7%,0%,.,-11
CCc1ccc(NC(=O)C2CCN(S(=O)(=O)c3c(C)[nH]c(=O)[nH]c3=O)CC2)cc1,5%,16%,-15%,-3%,71
Oc1ccc(Br)cc1-c1cc(-c2ccco2)[nH]n1,-1%,-4%,-29%,?,9
O=C(CCCCn1c(=S)[nH]c2ccsc2c1=O)NCc1ccco1,13%,5%,3%,14µM*,40
Cc1ccc(NC(=O)Cn2nc(-c3ccccc3)nc(Cc3ccc(Cl)cc3)c2=O)cc1,0%[46 µM],.,.,.,.
COc1ccc(C(C)=O)cc1CSc1nnc(-c2ccc(Cl)cc2)n1-c1ccccc1,9%,10µM*,-12%,-23%,-12

# Source: PubChem (National Center for Advancing Translational Sciences (NCATS))
